Holding throughout (assay): growth (OD600 after 10 h); higher = more growth (less inhibition)
Experiment [1] concerns E. coli TESEC Alr+ wild-type control. The following applies: compound 0.1 mM; raw OD600 reference: median of DMSO wells 0.241, cell-free background 0.041. As for the experimental part: (§1)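 TESEC Mtb Alr E. coli, or the Alr+ wild-type control, in 384-well plates with Prestwick library compounds at 0.1 mM and 1% DMSO, across arabinose induction levels of 1E3 to 1E7 nM. Growth is read as OD600 after 10 h at 37 °C in triplicate biological replicates.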

In experiment [2] the test system is E. coli TESEC Mtb Alr. Particulars: compound 0.1 mM. As for the experimental part:
as §1

Experiment [3] concerns E. coli TESEC Mtb Asd. The following applies: compound 0.1 mM. As for the experimental part: (§2)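 TESEC E. coli strains in which the native enzyme is deleted and replaced by arabinose-inducible Mtb Asd, DapB, CysH or TrpD, each grown in its selective medium. Strains were screened against the Prestwick library at 0.1 mM and 1% DMSO in 384-well format at low and high arabinose induction. Growth is read as OD600 after 10 h in triplicate.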

The subject of experiment [4] is E. coli TESEC Mtb DapB. The following applies: compound 0.1 mM. On the procedure: as §2
Experiment [5] deals with E. coli TESEC Mtb Alr. Particulars: compound 0.1 mM. On the procedure: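 TESEC Mtb Alr E. coli (ΔaraC ΔtolC ΔentC Δalr ΔdadX, arabinose-inducible Mtb Alr) or the Alr+ wild-type control strain, grown in defined M9-fructose medium without D-alanine in 96-well plates with Prestwick library compounds at 0.1 mM and 1% DMSO. Low Alr induction is 0.1 µM arabinose and high induction is 10 mM arabinose.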
This is another data set of the same source.

Setting [6] is: arabinose 1000 nM, raw OD600 reference: median of DMSO wells 0.294, cell-free background 0.041.
Where [7] appears, read: arabinose 10000 nM, raw OD600 reference: median of DMSO wells 0.264, cell-free background 0.041.
[8] abbreviates: arabinose 100000 nM, raw OD600 reference: median of DMSO wells 0.201, cell-free background 0.041.
The mark [9] stands for this setting: arabinose 1000000 nM, raw OD600 reference: median of DMSO wells 0.193, cell-free background 0.041.
[10] abbreviates: arabinose 10000000 nM, raw OD600 reference: median of DMSO wells 0.146, cell-free background 0.041.
The mark [11] stands for this setting: arabinose induction (level): High, raw OD600 reference: median of DMSO wells 0.331, cell-free background 0.041.
The mark [12] stands for this setting: arabinose induction (level): Low, raw OD600 reference: median of DMSO wells 0.417, cell-free background 0.041.
[13] abbreviates: arabinose induction (level): High, raw OD600 reference: median of DMSO wells […], cell-free background 0.041.
Where [14] appears, read: arabinose induction (level): Low, raw OD600 reference: median of DMSO wells 0.227, cell-free background 0.041.
Setting [15] is: arabinose 100 nM, raw OD600 reference: median of DMSO wells 0.413, cell-free background 0.052.
Where [16] appears, read: arabinose 10000000 nM, raw OD600 reference: median of DMSO wells […], cell-free background 0.052.

Structures can show the parent of a compound that is named as a salt. ± gives the standard deviation of the averaged measurements.

The results in this text go back to the supplement of paper PMC9262897, “Low-cost anti-mycobacterial drug discovery using engineered E. coli” (Nature Communications, 2022).

Turning to `O=C(c1ccc(F)cc1)C1CCN(CCn2c(=O)[nH]c3ccccc3c2=O)CC1` [Ketanserin tartrate hydrate], the growth in experiment [1] was found to be 0.183 ± 0.0037; in experiment [2] (setting [6]), 0.251 ± 0.0083; in experiment [2] (setting [7]), 0.27 ± 0.0047; in experiment [2] (setting [8]), 0.221 ± 0.033; in experiment [2] (setting [9]), 0.132 ± 0.0046; in experiment [2] (setting [10]), 0.17 ± 0.0079. Also, the growth came out at 0.243 ± 0.075 in experiment [3] (setting [11]); 0.393 ± 0.039 in experiment [3] (setting [12]); 0.203 ± 0.02 in experiment [4] (setting [13]); 0.251 ± 0.056 in experiment [4] (setting [14]); 0.407 ± 0.011 in experiment [5] (setting [15]); 0.2801 ± 0.002 in experiment [5] (setting [16]).
Turning to `CCOc1ccc(NC(C)=O)cc1` [Phenacetin], the growth in experiment [1] was 0.243 ± 0.0043; in experiment [2] (setting [6]) it was 0.2912 ± 0.0014; in experiment [2] (setting [7]), 0.27 ± 0.0042; in experiment [2] (setting [8]) it was 0.231 ± 0.028; in experiment [2] (setting [9]), 0.1828 ± 0.0017; in experiment [2] (setting [10]), 0.152 ± 0.0045. Also, the growth in experiment [3] (setting [11]) was 0.345 ± 0.083; in experiment [3] (setting [12]), 0.413 ± 0.084; in experiment [4] (setting [13]), 0.208 ± 0.019; in experiment [4] (setting [14]), 0.224 ± 0.012; in experiment [5] (setting [15]), 0.411 ± 0.011; in experiment [5] (setting [16]) it was 0.329 ± 0.019.
Turning to `Cn1c(=O)c2c(ncn2CC2OCCO2)n(C)c1=O` [Doxofylline], the growth was 0.248 ± 0.0076 in experiment [1]; 0.302 ± 0.015 in experiment [2] (setting [6]); 0.259 ± 0.01 in experiment [2] (setting [7]); 0.197 ± 0.017 in experiment [2] (setting [8]); 0.179 ± 0.011 in experiment [2] (setting [9]); 0.158 ± 0.0092 in experiment [2] (setting [10]). In addition, the growth turned out to be 0.476 ± 0.018 in experiment [3] (setting [11]); 0.469 ± 0.035 in experiment [3] (setting [12]); 0.1957 ± 0.00055 in experiment [4] (setting [13]); 0.238 ± 0.0011 in experiment [4] (setting [14]); 0.408 ± 0.0051 in experiment [5] (setting [15]); 0.334 ± 0.01 in experiment [5] (setting [16]).
Consider `O=C(O)c1ccccc1Nc1cccc(C(F)(F)F)c1` [Flufenamic acid], for which the growth was 0.0528 ± 0.00081 in experiment [1]; 0.05003 ± 0.00047 in experiment [2] (setting [6]); 0.04063 ± 0.00038 in experiment [2] (setting [7]); 0.0593 ± 0.0024 in experiment [2] (setting [8]); 0.04467 ± 0.00032 in experiment [2] (setting [9]); 0.05807 ± 0.00038 in experiment [2] (setting [10]). The growth in experiment [3] (setting [11]) came to 0.0691 ± 0.017; in experiment [3] (setting [12]), 0.0784 ± 0.0046; in experiment [4] (setting [13]), 0.117 ± 0.0058; in experiment [4] (setting [14]), 0.181 ± 0.046; in experiment [5] (setting [15]), 0.0904 ± 0.038; in experiment [5] (setting [16]), 0.0543 ± 0.00078.
Turning to `CCOC(=O)C1=C(C)NC(C)=C(C(=O)OC)C1c1cccc(Cl)c1Cl` (configuration not stated) [Felodipine], the growth in experiment [1] turned out to be 0.0763 ± 0.012; in experiment [2] (setting [6]), 0.0729 ± 0.024; in experiment [2] (setting [7]), 0.0553 ± 0.0007; in experiment [2] (setting [8]) it was 0.0562 ± 0.0017; in experiment [2] (setting [9]), 0.0517 ± 0.00035; in experiment [2] (setting [10]), 0.0625 ± 0.0023. Moreover, the growth came out at 0.0579 ± 0.0044 in experiment [3] (setting [11]); 0.0538 ± 0.002 in experiment [3] (setting [12]); 0.07363 ± 0.0005 in experiment [4] (setting [13]); 0.0792 ± 0.032 in experiment [4] (setting [14]); 0.3 ± 0.099 in experiment [5] (setting [15]); 0.0862 ± 0.0057 in experiment [5] (setting [16]).
Turning to `COc1ccccc1N1CCN(CCCNc2cc(=O)n(C)c(=O)n2C)CC1` [Urapidil hydrochloride], the growth in experiment [1] was found to be 0.224 ± 0.0078; in experiment [2] (setting [6]), 0.274 ± 0.021; in experiment [2] (setting [7]) it was 0.259 ± 0.0036; in experiment [2] (setting [8]), 0.173 ± 0.017; in experiment [2] (setting [9]) it was 0.17 ± 0.004; in experiment [2] (setting [10]), 0.137 ± 0.0051. Moreover, the growth in experiment [3] (setting [11]) was 0.28 ± 0.038; in experiment [3] (setting [12]), 0.455 ± 0.065; in experiment [4] (setting [13]), 0.183 ± 0.017; in experiment [4] (setting [14]), 0.201 ± 0.015; in experiment [5] (setting [15]), 0.409 ± 0.017; in experiment [5] (setting [16]), 0.326 ± 0.011.
